Glioma ERSR ind = qHTS for Inducers of the Endoplasmic Reticulum Stress Response (ERSR) in Human Glioma: qHTS; hit rate 0.02% among 420,000; U87-MG GRP78 promoter luciferase reporter, 16 h; Potency, µM, for the others: top-dose activation, actives largely listed as activators; AID 602332, 2012; further: potency means the concentration at half of the fitted maximal effect; series mostly up to about 76 µM; % of control where 0% means no effect; nearly all actives have a fitted effect of over 35% in size
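ERSR induction read as luciferase luminescence (Bright-Glo, 10 min at room temperature) in stably transfected human U87-MG glioma cells exposed to compounds for 16 h, using GRP78 as sensor.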
Nrf2 block = Nrf2 qHTS screen for inhibitors | Potency, µM (series often up to 46 µM), inactives show at the top dose activity change, negative = inhibition, most hits filed as inhibitors | hit rate 2.1% among 360,000 | A549 ARE-Fluc reporter, luciferase luminescence, 18-24 h; further: potency means the concentration at half of the fitted maximal effect; on the % scale 0 is the no-effect control and ±100 the full control effect; nearly all actives have a fitted effect of over 60% in size
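Nrf2 function is reported as luminescence of an ARE-controlled luciferase in A549 cells. Compounds were tested at several concentrations, and a CellTiter-Fluor read on the same wells flagged cytotoxicity.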
miR-21 reporter = qHTS Assay for Modulators of miRNAs and/orActivators of miR-21; 340,000 tested, under 10 active; HeLa miR-21 FLuc reporter, luciferase, 48 h; Potency, µM (top dose mostly 38.3 µM), for the others: at the top dose activity change, positive = activation, usual class: activators;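 further: % of control where 0% means no effect; miR-21 action dims this reporter so a rising signal means less miR-21 action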
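Compounds were titrated across several concentrations (up to approximately 40 uM) and incubated 48 hours with HeLa miR-21-FLuc reporter cells (miR-21 target sequence downstream of FLuc, endogenous miR-21). Readout was firefly luciferase luminescence after lytic detection reagent.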
Mito fusion yeast = qHTS Assay for Small Molecule Inhibitors of Mitochondrial Division or Activators of Mitochondrial Fusion; S. cerevisiae fusion-defective mutant growth rescue, CellTiterGlo 48 h; Potency, µM (series often up to 46.1 µM), for inactives: at the highest dose growth rescue (activation), most hits filed as activators; hit rate 0.23% among 320,000; further: potency means the concentration at half of the fitted maximal effect; % of control where 0% means no effect; nearly all actives have a fitted effect of over 45% in size
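S. cerevisiae fusion-defective temperature-sensitive mutants (e.g. fzo1-1, mgm1-5) grown 48 h at 37C in YPEG (ethanol/glycerol non-fermentable) medium with 23 nl compound per well; growth rescue read as CellTiterGlo luminescence.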
A549 tox-1 = Nrf2 qHTS screen for inhibitors: counterscreen for cytotoxicity; A549 ARE-Fluc cells, CellTiter-Fluor viability, 18-24 h; Potency, µM (top dose mostly 46 µM), without a hit: at the highest dose activity change, negative = cytotoxicity, hits mostly inhibitors; hit rate 0.16% among 390,000; AID 504648, 2011; further: potency means the concentration at half of the fitted maximal effect; on the % scale 0 is the no-effect control and ±100 the full control effect
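A549 ARE_Fluc cells in 5% FBS OPTI-MEM were exposed to compounds in concentration-response for 18-24 h at 37 deg C. Viability was read by CellTiter-Fluor fluorescence (Ex 405/Em 525) after 30 min, before the luciferase read.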
Nrf2 activator = qHTS of Nrf2 Activators | hit rate 0.31% among 410,000 | AREc32 ARE-luciferase reporter (MCF7-derived line), luminescence, 24 h | Potency, µM (titrated, usually from 46.1 µM), for the others: at the top dose activation, usual class: activators | AID 624171, 2012; further: potency means the concentration at half of the fitted maximal effect; % of control where 0% means no effect; nearly all actives have a fitted effect of over 65% in size
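ARE-driven firefly luciferase activity in AREc32 cells measured after a 24 hr compound exposure at 37 deg C, using Steady-Glo reagent and a 30 min room-temperature hold.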
FLuc enzyme inh = Nrf2 qHTS screen for inhibitors: Purified Fluc Biochemical Counterscreen for Hit Validation. purified firefly luciferase, luminescence inhibition. shares compounds with Nrf2 block. hit rate 4% among 1,400. Potency, µM (series often up to 57.5 µM), for the others: at the highest dose activity change, negative = inhibition, most hits filed as inhibitors; further: potency means the concentration at half of the fitted maximal effect; on the % scale 0 is the no-effect control and ±100 the full control effect; nearly all actives have a fitted effect of over 65% in size
Target sequence (P08659 whole entry, looked up): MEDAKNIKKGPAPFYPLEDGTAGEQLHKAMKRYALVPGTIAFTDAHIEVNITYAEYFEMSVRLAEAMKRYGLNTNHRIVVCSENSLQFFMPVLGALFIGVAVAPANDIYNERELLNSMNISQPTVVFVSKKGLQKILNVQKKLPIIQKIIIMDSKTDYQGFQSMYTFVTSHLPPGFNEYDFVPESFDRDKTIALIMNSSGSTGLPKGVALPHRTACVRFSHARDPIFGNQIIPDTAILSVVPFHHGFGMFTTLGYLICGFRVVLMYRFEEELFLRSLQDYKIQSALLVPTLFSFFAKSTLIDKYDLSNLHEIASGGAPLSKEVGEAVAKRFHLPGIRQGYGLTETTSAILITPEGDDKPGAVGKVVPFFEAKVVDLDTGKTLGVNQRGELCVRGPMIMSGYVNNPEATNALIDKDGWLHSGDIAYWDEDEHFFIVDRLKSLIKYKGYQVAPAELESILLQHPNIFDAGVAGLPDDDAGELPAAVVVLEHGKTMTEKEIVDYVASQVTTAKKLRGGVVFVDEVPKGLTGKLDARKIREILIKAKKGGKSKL
A549 tox-2 = Nrf2 qHTS screen for inhibitors: A549 ARE-Fluc Cytotoxicity Counterscreen for Hit Validation; A549 ARE-Fluc cells, cytotoxicity counterscreen; Potency, µM (titrated, usually from 46.1 µM), without a hit: top-dose activity change, negative = cytotoxicity, actives largely listed as inhibitors; hit rate 2% among 1,400; shares compounds with Nrf2 block;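 further: potency means the concentration at half of the fitted maximal effect; cells exposed to compounds for 18 to 24 hours; on the % scale 0 is the no-effect control and ±100 the full control effect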
Nrf2 ARE inh = Nrf2 qHTS screen for inhibitors: Nrf2 A549 ARE-Fluc Confirmation Assay for Hit Validation; Potency, µM (titrated, usually from 46.1 µM), without a hit: at the highest dose activity change, negative = inhibition, most hits filed as inhibitors; shares compounds with Nrf2 block; hit rate 74% among 1,400; A549 ARE-firefly luciferase reporter, luminescence; further: potency means the concentration at half of the fitted maximal effect; on the % scale 0 is the no-effect control and ±100 the full control effect; nearly all actives have a fitted effect of over 65% in size
An asterisk follows results filed as active; ? = inconclusive; . = no result given. This is a sample that favours compounds with a hit; in the whole collection about 2.3% have one here. The call rests on the fitted dose curve; in most records, active means well fitted curve in the direction sought with a large enough effect; inconclusive means small, poorly fitted or top-dose-only effect, or another doubt; inactive means no such curve, though single readings can be large; an effect the other way counts as inactive or inconclusive.

SMILES	Glioma ERSR ind	Nrf2 block	miR-21 reporter	Mito fusion yeast	A549 tox-1	Nrf2 activator	FLuc enzyme inh	A549 tox-2	Nrf2 ARE inh
CCc1ccc(NC(=O)C2CCCN(S(=O)(=O)c3ccc4c(c3)CCCN4C(C)=O)C2)cc1 (configuration not stated)	-4.6%	?	10.9%	-0.6%	-0.7%	1.9%	.	.	.
Cc1ccccc1/C=C/c1cc[n+](C)cc1	-1.9%	1.3µM*	4.0%	-3.2%	-8.1%	14.3%	4.4%	-12.5%	23.1µM*
N#Cc1ccc(-n2nnc3ccccc3c2=O)c([N+](=O)[O-])c1	-3.8%	-10.6%	.	.	0.3%	0.5%	.	.	.
Cc1ccc(-c2noc(C3CCN(S(=O)(=O)c4ccc5c(c4)OCCO5)CC3)n2)o1	-0.6%	6.51µM*	-4.0%	8.6%	-11.2%	1.5%	-16.2%	-13.2%	11.6µM*
Cn1nccc1C(=O)NC1CCCc2c1cnn2-c1ccc(C(C)(C)C)cc1 (configuration not stated)	-0.8%	0.731µM*	23.7%	-8.2%	-19.1%	3.1%	?	-12.1%	0.731µM*
CCCc1nc2c3ccccc3ccn2c1Cc1ccc(C)cc1	2.7%	.	.	.	.	11.2%	.	.	.
COc1ccccc1CCc1nnc(CCC(=O)N(C)Cc2cccc3cnccc23)o1	3.2%	?	-52.3%	2.3%	0.7%	4.5%	.	.	.
COC(=O)Nc1c(C)nn(Cc2ccccc2C)c1C	-5.5%	1.8%	-4.3%	-4.4%	-10.2%	-0.3%	.	.	.
Cc1cnc(CNc2ncnc3ccc(-c4ccc(C(=O)N(C)C)cc4)cc23)cn1	-2.7%	.	.	.	.	.	.	.	.
CCc1ccc(NC(=O)c2ccc(Cn3nc(N4CCN(c5ccccc5)CC4)ccc3=O)o2)cc1	-0.8%	5.17µM*	14.9%	.	?	-0.7%	?	-14.5%	6.51µM*
O=S(=O)(c1ccc2ccccc2c1)N1CCC(c2nc(-c3ccncc3)no2)CC1	-2.3%	4.11µM*	-7.6%	7.4%	-26.4%	-0.2%	2.8%	-5.8%	?
COc1ccc(CC(=O)Nc2nc(-c3ccccc3)c(C(C)=O)s2)cc1OC	-0.1%	?	14.5%	-0.5%	-5.3%	3.3%	.	.	.
CC(C)CNS(=O)(=O)c1ccc(CCC(=O)Nc2cc(Cl)ccc2Oc2ccccc2)cc1	-2.4%	.	20.3%	19.7%	-0.9%	4.4%	.	.	.
O=C1Cc2c([nH]c3ccc([N+](=O)[O-])cc23)-c2ccccc2N1	-3.2%	2.31µM*	.	.	?	-0.8%	-20.5%	?	2.31µM*
COc1ccc(-c2c[n+]3c(n2-c2ccccc2)SCC3)cc1	-4.1%	2.06µM*	29.2%	-0.9%	-14.8%	-0.6%	1.3%	-9.8%	7.31µM*
CSc1ncc(C(=O)N2CCN(c3cccc(Cl)c3)CC2)c(C)n1	-1.8%	-5.3%	0.9%	.	2.7%	0.8%	.	.	.
CCOc1cc(C)cc2oc(=O)cc(-c3ccccc3)c12	0.4%	?	-0.3%	11.1%	-2.0%	-0.6%	.	.	.
